Assay outcomes: PubChem BioAssay, National Center for Advancing Translational Sciences (NCATS)
Rows were chosen to be rich in hits. Some 2.3% of all compounds tested hit in one or more screens of this group.
Anesthetic bind = candidate novel general anesthetic via apoferritin binding; AID 485281; Potency, µM (highest dose often 77.5 µM), without a hit: top-dose activity change, negative = displacement, hits mostly inhibitors; 350,000 compounds, 0.074% hits; P02791; apoferritin/1-aminoanthracene competitive binding, fluorescence; also: potency is read from the fitted curve at half-maximal effect; % is scaled to controls: 0 for no effect and ±100 for the full control effect; nearly all actives have a fitted effect of over 20% in size
Target sequence (P02791 2-175 limits assumed): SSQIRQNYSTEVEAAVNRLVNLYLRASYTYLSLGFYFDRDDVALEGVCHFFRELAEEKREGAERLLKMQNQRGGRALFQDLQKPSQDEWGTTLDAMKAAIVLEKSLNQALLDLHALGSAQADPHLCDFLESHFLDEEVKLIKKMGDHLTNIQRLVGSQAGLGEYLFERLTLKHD
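Probe: 1-aminoanthracene (50% saturated, PBS). Protein: horse-spleen apoferritin, 10 uM. Incubation: 10 min, room temperature. Detection: 380 nm excitation, 535 nm emission. Analysis: normalized response, four-parameter Hill.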
mIDH1 inhibitor = blocks human mutant IDH1 R132H enzyme | O75874 | IDH1-R132H enzyme, NADPH consumption, diaphorase/resazurin fluorescence | Potency, µM (series often up to 76.6 µM), inactives show at the highest dose activity change, negative = inhibition, actives largely listed as inhibitors | 390,000 compounds, 0.093% hits; also: potency is read from the fitted curve at half-maximal effect; % is scaled to controls: 0 for no effect and ±100 for the full control effect; nearly all actives have a fitted effect of over 65% in size
Target sequence (O75874 whole entry R132H, stated change not applied): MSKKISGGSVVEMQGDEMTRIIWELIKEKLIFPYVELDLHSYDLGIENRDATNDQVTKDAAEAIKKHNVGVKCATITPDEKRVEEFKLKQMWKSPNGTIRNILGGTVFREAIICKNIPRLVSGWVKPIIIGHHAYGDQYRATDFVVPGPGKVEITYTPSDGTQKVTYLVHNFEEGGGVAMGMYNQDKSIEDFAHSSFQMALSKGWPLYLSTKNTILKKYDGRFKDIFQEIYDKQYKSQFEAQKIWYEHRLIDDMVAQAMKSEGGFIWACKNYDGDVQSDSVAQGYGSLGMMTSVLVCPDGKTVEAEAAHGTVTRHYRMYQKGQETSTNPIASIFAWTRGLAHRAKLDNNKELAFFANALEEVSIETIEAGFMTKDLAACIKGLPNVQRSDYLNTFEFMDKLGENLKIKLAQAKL
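IDH1-R132H (0.5 ug/mL dispensed) in pH 7.5 Tris buffer was preincubated 30 min with compound, then given a substrate mix of 0.016 mM NADPH and 2 mM alpha-KG for 80 min at room temperature; remaining NADPH was read by diaphorase/resazurin fluorescence.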
A549 tox = kills or reduces viability of A549 cells in Nrf2 counter-screen; AID 504648; 390,000 compounds, 0.16% hits; A549 ARE-Fluc cells, CellTiter-Fluor viability, 18-24 h; Potency, µM (series often up to 46 µM), inactives show at the highest dose activity change, negative = cytotoxicity, hits mostly inhibitors; also: potency is read from the fitted curve at half-maximal effect; % is scaled to controls: 0 for no effect and ±100 for the full control effect
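A549 ARE-Fluc cells in 5% FBS OPTI-MEM, 5000 cells/well, rested 2 h then exposed to compounds in concentration-response for 18-24 h at 37 °C. Viability by CellTiter-Fluor fluorescence (Ex 405/Em 525) after 30 min; luciferase luminescence (BugLite, 15 min, RT) read afterwards.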
Nrf2 ARE act = activates Nrf2 signaling | AREc32 ARE-luciferase reporter (MCF7-derived line), luminescence, 24 h | Potency, µM (doses to about 46.1 µM), inactives show at the highest dose activation, actives largely listed as activators | 410,000 compounds, 0.31% hits | AID 624171; also: potency is read from the fitted curve at half-maximal effect; % of control where 0% means no effect; nearly all actives have a fitted effect of over 65% in size
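Steps: seed AREc32_Fluc cells (1000/well, 5% FBS OPTI-MEM); incubate overnight at 37 deg C; add 23 nL compound; incubate 24 hr; add Steady-Glo; hold 30 min RT; read luminescence.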
Nrf2 block = blocks Nrf2 signaling; A549 ARE-Fluc reporter, luciferase luminescence, 18-24 h; Potency, µM (series often up to 46 µM), for inactives: at the highest dose activity change, negative = inhibition, usual class: inhibitors; 360,000 compounds, 2.1% hits; also: potency is read from the fitted curve at half-maximal effect; % is scaled to controls: 0 for no effect and ±100 for the full control effect; nearly all actives have a fitted effect of over 60% in size
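Quantitative HTS in A549 cells stably bearing an antioxidant response element-firefly luciferase construct. Inhibition of Nrf2-driven transcription was scored by luminescence after 18-24 h of compound exposure at 37 °C.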
Giardia kill = Giardia lamblia killing; 340,000 compounds, 0.15% hits; Giardia lamblia trophozoite viability; activity change, % at 7.66 µM, hits read low; in the data active = activity change below about -80%; inconclusive = between about -30% and that limit;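 also: parasites exposed to compound for two days anaerobically before the ATP read; % is scaled to controls: 0 for no effect and ±100 for the full control effect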
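Luminescent ATP signal served as the viability read-out, measured 15-30 min after adding ATP detection reagent to trophozoites that had been incubated with compounds for 48 hrs at 37 deg C anaerobically at 100 cells/well.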
The depositor's hits bear a star; ? = inconclusive; · = no result shown; [ ] = another dose, or the depositor's remark. Unless noted, calls follow the shape of the dose curve; as a rule, active = well fitted curve in the direction sought with a large enough effect; inconclusive = small, poorly fitted or top-dose-only effect, or another doubt; inactive = no such curve, though single readings can be large; an effect the other way counts as inactive or inconclusive.

SMILES | Anesthetic bind | mIDH1 inhibitor | A549 tox | Nrf2 ARE act | Nrf2 block | Giardia kill
Cc1csc2nc(-c3cccc(NC(=O)c4c(F)cccc4F)c3)cn12 | -6% | 4% | 0% | 2% | · | ·
Oc1ccccc1-n1nc2ccc3nonc3c2n1 | 1% | -7% | 1% | 10µM* | -1% | -3
COc1ccc(CNC(=O)c2ccc3ccccc3n2)cc1OC | -16% | 11% | -16% | 3% | 13µM* | -4
CCS(=O)(=O)c1ccc(C(=O)N2CCN(c3nc4c(OC)ccc(C)c4s3)CC2)cc1 | ? | 4% | -15% | 1% | · | ·
Cn1c(NCC2CCCCC2)nc2cc(-c3ccsc3)sc2c1=O | · | · | · | 2µM* | · | ·
Cc1ccccc1-c1nc(NCCN2CCOCC2)c2ccccc2n1 | 0% | · | · | · | · | ·
CCN(CC)S(=O)(=O)c1ccc(NC2CCCc3ccccc32)nc1 (configuration not stated) | -14% | 10% | -13% | 1% | 15µM* | -6
O=C(Nc1cccc(F)c1)c1ccco1 | -6% | 33% | -3% | 10µM* | 9% | -2
CC(=O)Oc1cccc(/C=C2\Sc3ccccc3C2=O)c1 | -12% | 0% | 1% | 14µM* | 15% | 0
CC(C)C(=O)Nc1c(C(=O)N2CCN(c3ccccc3F)CC2)oc2ccccc12 | ? | 4% | 1% | 1% | 5% | ·
COc1ccc(NC(=O)c2c(NCc3cccs3)sc3c2CCCCC3)c(OC)c1 | -20% | 0% | -8% | 23% | · | ·
Cc1c(CC(=O)NCCCC(=O)O)c(=O)oc2cc3c(cc12)CCC(C)(C)O3 | 4% | -6% | 15% | -3% | 18µM* | -6
Cn1c(=O)oc2cc(S(=O)(=O)N3CCC(C(=O)N4CCN(c5ccc(Cl)cc5)CC4)CC3)ccc21 | -11% | 24% | 3% | 0% | 18µM* | ·
COc1ccccc1-c1ccc(/C=C2\C=CC(=O)O2)o1 | -3% | 16% | 1% | 16µM* | 1% | -3
CCOC(=O)[C@]12CCCC=C1N(Cc1ccc(Cl)cc1Cl)C(=O)[C@H](CC(=O)NCCC(C)C)C2 | · | · | · | 4% | · | ·
COc1ccc(NC(=O)Cn2ccn(-c3ccccc3)c(=O)c2=O)cc1 | 4% | -14% | 1% | 0% | 16% | ·
Nc1ccccc1N1C(=O)c2cccc3cccc(c23)C1=O | · | -1% | -2% | 8.9µM* | ? | 16
COc1cc(OC)c(OC)cc1/C=C/c1nc2cc3ccccc3cc2c(=O)n1-c1ccc(F)cc1F | 5% | -1% | 0% | -1% | · | ·
COc1ccc(-c2nc3cc(C(C)C)ccc3o2)cc1NC(=O)c1ccc(C)c(Cl)c1 | -12% | 0% | 1% | 6% | 3% | ·
O=c1[nH][nH]c2c1[C@H](CCc1cccc(Cl)c1)O[C@H](CCc1ccccc1)C2 | · | · | · | -1% | · | ·
Cc1oc(-c2cccc(Cl)c2)nc1CSCC(=O)NCc1ccccc1Cl | -1% | -10% | ? | -1% | 23µM* | ·
CCOc1ccccc1CNC(=O)c1cnc2sc(N3CCCC3)nn2c1=O | 2% | 16% | 11% | 1% | ? | ·
Oc1ccc(/C=N/Nc2nc(-c3cccnc3)nc3ccccc23)c(O)c1 | -2% | -3% | -13% | -1% | 21µM* | -3
Cc1ccc2ccc3c(c2n1)NS(=O)(=O)c1ccc(C(F)(F)F)cc1-3 | · | · | 7.3µM* | · | 8.2µM* | 5
O=C(Nc1ccccc1N1CCOCC1)c1ccc([N+](=O)[O-])s1 | · | 24% | -22% | 0% | ? | -89*
SMILES | Anesthetic bind | mIDH1 inhibitor | A549 tox | Nrf2 ARE act | Nrf2 block | Giardia kill
COc1ccc(CCc2nc(-c3ccc(-n4cccc4)cc3)no2)cc1 | -5% | -7% | -10% | 0% | 16µM* | 4
O=[N+]([O-])c1c(Nc2ccccn2)cc(Cl)c2nonc12 | -10% | 1% | 18µM* | -3% | ? | 29
Cc1sc(NC(=O)CSc2nc(N)cc(N)n2)c(C#N)c1C | 4% | -9% | -7% | 2% | 21µM* | 15
COC1=CC(=O)c2c(ccc3ncnc(N)c23)C1=O | · | 22% | 7.3µM* | -3% | 4.6µM* | 44
CC1CCCCN1c1ncnc(N)c1[N+](=O)[O-] (configuration not stated) | -19% | -3% | -3% | -1% | -1% | 4
CC(=O)Oc1ccc(C(=O)Nc2cccc(-c3nnc(-c4ccco4)o3)c2)cc1 | -2% | 1% | ? | 4% | 16µM* | -6
Cc1ccc(/C=C/C(=O)OCC(=O)Nc2cccnc2Cl)o1 | · | 3% | -2% | 2.8µM* | -9% | -11
COc1cc(Nc2ncc3c(n2)CCN(Cc2ccc(OC(C)C)c(OC)c2)C3)cc(OC)c1 | -11% | · | -3% | 3% | · | ·
O=[S+]1([O-])N=C(Oc2cccnc2)c2ccccc21 | · | · | -2% | · | 11% | ·
Cc1ccc(-n2ncc3c(SCc4cccc(C)c4)ncnc32)cc1 | 6% | -3% | 1% | 0% | 5% | 1
O=C(CNC(=O)c1cccc(Br)c1)N/N=C/c1ccc[nH]1 | ? | -1% | 0% | 0% | -17% | -6
CCCCCCn1nc(C(=O)OCC(=O)c2c(N)n(C)c(=O)n(C)c2=O)c2ccccc2c1=O | -17% | -6% | -4% | -1% | 23µM* | -7
COc1ccc(-c2ccc(C)cc2)cc1C1C2C=CCCC2(C)C(=O)N1Cc1ccccc1 (configuration not stated) | 71% | · | -2% | · | -24% | 17
CCOc1ccc(CNC(=O)c2oc3c(c2C)-c2nn(Cc4cccc(Cl)c4)cc2CC3)cc1 | -14% | 0% | 11% | 0% | 4% | ·
Cc1nc(N2CCCC2)c2c(C(=O)N3CCN(c4ccc(F)cc4)CC3)c(C)oc2n1 | -11% | 0% | -2% | 1% | ? | ·
CCN1CCCc2cc(CN(CCN3CCOCC3)C(=O)Nc3ccc(C)c(C)c3)ccc21 | -6% | -2% | ? | 3% | -30% | -3
COc1ccccc1NC(=O)c1cnc(SCC(=O)NCCc2ccccc2)n(C)c1=O | · | 5% | -4% | 4.5µM* | 7% | 11
CC1CN(S(=O)(=O)c2cccc(C(=O)Nc3ccccc3N3CCCC3)c2)CC(C)O1 (configuration not stated) | · | 2% | -12% | 4% | 23µM* | 25
C/C=C\C1=CCCC1Nc1ncnc2ccc(-c3c(C)noc3C)cc12 (configuration not stated) | -12% | · | 2% | · | ? | ·
CCOC(=O)C(C(=O)OCC)C(Nc1cccc(Br)c1)c1ccccc1 (configuration not stated) | -23% | 6% | ? | ? | 18µM* | 11
